Measured values taken from PubChem BioAssay (Tox21).
Where “and” joins values, the source holds several entries; their conditions need not be identical. Equal values may be shown once. Results filed as inconclusive are left out. A call without a number means that no potency is given here. Some compounds were tested as several samples or in several runs, with calls that do not always agree. Calls of active or inactive are those of the source. Calls come from the whole dose curve; as a rule, active = well fitted inhibition curve with a large enough effect in the signal ratio in the repeat runs, with a control signal flat; inconclusive = weak or mixed curves, or effect the other way; inactive = flat fitted curve, though single readings scatter; the % refers to the signal ratio.

Target: D(2) dopamine receptor (Homo sapiens) (UniProt P14416)
Sequence (P14416 whole entry, looked up): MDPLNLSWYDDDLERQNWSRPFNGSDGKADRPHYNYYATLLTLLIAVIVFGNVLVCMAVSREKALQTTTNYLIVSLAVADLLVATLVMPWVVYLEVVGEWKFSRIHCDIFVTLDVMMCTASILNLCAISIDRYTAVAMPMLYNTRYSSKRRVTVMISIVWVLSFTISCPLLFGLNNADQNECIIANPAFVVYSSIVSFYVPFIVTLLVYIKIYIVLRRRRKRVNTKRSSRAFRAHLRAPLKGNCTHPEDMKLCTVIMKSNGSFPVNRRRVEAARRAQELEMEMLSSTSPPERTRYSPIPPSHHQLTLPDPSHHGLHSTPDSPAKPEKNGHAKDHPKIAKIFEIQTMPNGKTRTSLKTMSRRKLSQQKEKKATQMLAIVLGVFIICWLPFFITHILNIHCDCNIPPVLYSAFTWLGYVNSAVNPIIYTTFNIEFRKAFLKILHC
Test: Dopamine D2 receptor (DRD2) small molecule antagonists, cell-based qHTS assay (AID 1963595)
Outline: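 HEK293 cells stably expressing DRD2, preincubated with 0.1 mM Ro20-1724 and compounds 10 min, were stimulated with 200 nM NKH477 plus 12 nM quinpirole for 30 min at room temperature; cAMP measured by HTRF (665/620 nm).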
Potency is the fitted concentration of half-maximal effect.

SMILES | Potency | activity change, negative = inhibition
O=C1C(O)=C(O)C(=O)C(O)=C1O | inactive | 
CC1(C)CO[C@@H](CC(=O)O)CN1 | inactive | 
CCN(CC)C(=O)C1CN2CCc3cc(OC)c(OC)cc3C2CC1OC(C)=O (centres undefined) | inactive | 
O=C(O)/C=C/c1ccc(Cn2ccnc2)cc1 | inactive | 
CCOC(OCC)C(=O)c1ccccc1 | inactive | 
CC(=N\O)/C(C)=N/O | inactive | 
FC(F)(F)c1ccccc1Cl | inactive | 
CC(C)(C)NCCO | inactive | 
C=CC(=O)OCCN(CC)CC | inactive | 
COc1ccc(C(=O)NCc2ccc(OCCN(C)C)cc2)cc1OC | inactive | 
CC1(C)C(=O)N(Br)C(=O)N1Cl | inactive | 
Cc1cc(C)c(N=Nc2c(O)c(S(=O)(=O)O)cc3cc(S(=O)(=O)O)ccc23)cc1C |  | 0.169% [at 8.38 µM] (inactive)
Cc1cccc(N)n1 | inactive | 
CCCCCCCCCCCCCCCC | inactive | 
Cc1cc(C)cc(O)c1 | inactive | 
NNc1nncc2ccccc12 | inactive and 10.3 µM (active) | 
CC1(C)Oc2ccc(C#N)cc2[C@@H](N2CCCC2=O)[C@@H]1O | inactive | 
OCC1CCC(CO)CC1 (centres undefined) | inactive | 
C/C(=C1\CCOC(=O)S1)N(C=O)Cc1cnc(C)nc1N | inactive | 
CC(C)(O)Cc1ccccc1 | inactive | 
CCCCc1ccc2cccc(S(=O)(=O)O)c2c1 | inactive | 
CC(=O)c1cc(C)oc1C | inactive | 
C=CC(C)(O)CC/C=C(\C)CCC=C(C)C (centres undefined) | inactive | 
[K+] | inactive | 
CC(C)C(=O)c1c(C(C)C)nn2ccccc12 | inactive | 

SMILES | Potency | activity change, negative = inhibition
O=C(O)c1ccc([N+](=O)[O-])cc1 | inactive | 
CCCCC(CC)COP(=O)(OCC(CC)CCCC)OCC(CC)CCCC (centres undefined) | inactive | 
OCC#CCO | inactive | 
CC(C)(C)C(=O)OCOC(=O)C1N2C(=O)CC2S(=O)(=O)C1(C)C (centres undefined) | inactive | 
C=C(C)[C@@H]1CC[C@@H](C)C[C@@H]1O | inactive | 
CC(C)(CC(=O)O)C(=O)O | inactive | 
Cc1ccc(N(C)C)cc1 | inactive | 
Cc1ccccc1C(=O)N1CC/C(=N\OS(=O)(=O)O)c2ccc(Cl)cc21 | inactive | 
CCCC(C)CCC(C)=O (centres undefined) | inactive | 
Nc1ccc2c(S(=O)(=O)O)cccc2c1S(=O)(=O)O | inactive | 
O=C(O)c1ccc(O)cc1O | inactive | 
CC1=CC(C)C(C=O)CC1 (centres undefined) | inactive | 
CCO[Si](C)(OCC)OCC | inactive | 
CC(C)(C)OC=O | inactive | 
COc1ccc(Br)c(C)c1 | inactive | 
CNC1(C)C2CCC(C2)C1(C)C (centres undefined) | inactive | 
Nc1cc([N+](=O)[O-])ccc1O | inactive | 
CCCCc1ncc(/C=C(\Cc2cccs2)C(=O)O)n1Cc1ccc(C(=O)O)cc1 | inactive | 
C=CC(=O)OCCOC(=O)C=C | inactive | 
CCC(=O)c1ccc(O)cc1 | inactive | 
CC1CCc2nccnc21 (centres undefined) | inactive | 
C[C@@H](O)[C@H]1C(=O)N2C(C(=O)O)=C([C@H]3CCCO3)S[C@H]12 | inactive | 
CC1=C(C=O)C(C)(C)CC=C1 | inactive | 
C=C1[C@H]2CC[C@@H]3[C@H]2C(C)(C)CCC[C@]13C | inactive | 
CCC(C)SSC(C)CC (centres undefined) | inactive | 

SMILES | Potency | activity change, negative = inhibition
CC(C)C(=O)C(C)C | inactive | 
Cc1ccccc1S(=O)(=O)O | inactive | 
SCCSCCS | inactive | 
CC1C(C)(C)C2=C(C(=O)CCC2)C1(C)C (centres undefined) | inactive | 
C[C@@H]1NC(=O)[C@@H](N)CNC(=O)[C@H](C2CCNC(N)=N2)NC(=O)/C(=C/NC(N)=O)NC(=O)[C@H](CNC(=O)C[C@@H](N)CCCN)NC1=O (some centres undefined) |  | -5.12% [at 0.348 µM] (inactive)
CCN(CC)CC(=O)OCC(=O)[C@@]1(O)CC[C@H]2[C@@H]3CCC4=CC(=O)CC[C@]4(C)[C@H]3[C@@H](O)C[C@@]21C | inactive | 
CCSC(=O)N(CC(C)C)CC(C)C | inactive | 
CCN1C(=O)c2ccccc2C1Nc1ccc(OCCN2CCCCC2)cc1 (centres undefined) | inactive | 
CC12CCC(C(=O)C1=O)C2(C)C (centres undefined) | inactive | 
CCCCCCCCCC(C)=O | inactive | 
O=S(=O)(O)c1ccc2c(N=Nc3ccc(S(=O)(=O)O)c4ccccc34)c(O)c(S(=O)(=O)O)cc2c1 |  | 0.317% [at 8.38 µM] (inactive)
CC(C)OCCO | inactive | 
CS(=O)(=O)O | inactive | 
O=C[O][Al]([O]C=O)[O]C=O | inactive | 
[Cl][Nd]([Cl])[Cl] | inactive | 
CC(C)C(=O)OCCOc1ccccc1 | inactive | 
CCc1ccc(Br)cc1 | inactive | 
CCCc1ccc(N)cc1 | inactive | 
C[n+]1ccn(Cc2ccccc2)c1 | inactive | 
Cc1nc(C)c(C)nc1C | inactive | 
NC(=O)c1ccc([N+](=O)[O-])cc1Cl | inactive | 
CC(=O)c1ccc2ccccc2c1 | inactive | 
C=CC(=O)CC | inactive | 
CSCCC=O | inactive | 
CC1=CCC(O)(C(C)C)CC1 (centres undefined) | inactive | 

SMILES | Potency | activity change, negative = inhibition
C(/C=C/C=C/Nc1ccccc1)=Nc1ccccc1 | inactive | 
CC(=O)OCC1=C(C(=O)O)N2C(=O)[C@@H](NC(=O)Cc3cccs3)[C@H]2SC1 | inactive | 
CCCCCCCC(OC)OC | inactive | 
CC1=C(O)C(=O)OC1C (centres undefined) | inactive | 
CC(CC=O)CC(C)(C)C (centres undefined) | inactive | 
CC1=CC(=O)[C@H]2C[C@@H]1C2(C)C | inactive | 
C=CCCCCCCCCC(=O)OCCCC | inactive | 
C/C=C/C(=O)C1=C(C)C=CCC1(C)C | inactive | 
O=Cc1cc2ccccc2o1 | inactive | 
NC(=O)c1ccccc1Cl | inactive | 
CN(C)CCCNCCCN(C)C | inactive | 
c1ccc(CNCc2ccccc2)cc1 | inactive | 
Clc1cc(Cl)c(Cl)c(Cl)c1Cl | inactive | 
CCOC(=O)c1ccc(OCCN2C[C@H](O)[C@@H](O)[C@H](O)[C@H]2CO)cc1 | inactive | 
O=S(=O)(O)c1cc(O)c(O)c(S(=O)(=O)O)c1 | inactive | 
NCCNCCN | inactive | 
CC(CCO)CCc1ccccc1 (centres undefined) | inactive | 
CCc1c(Br)c(Br)c(Br)c(Br)c1Br | inactive | 
COc1cccc(OC)c1C(=O)O | inactive | 
C=CC(=O)OCCOC1C2CCC1C1CC=CC12 (centres undefined) |  | 7.6% [at 18.9 µM] (inactive)
Clc1ccc2c(Cl)ccnc2c1 | inactive | 
COCCCC/C(=N\OCCN)c1ccc(C(F)(F)F)cc1 | inactive | 
Cc1c(C(=O)c2c[nH]n(C)c2=O)ccc(S(C)(=O)=O)c1C1=NOCC1 | inactive | 
CC(CO)CO | inactive | 
